From PubChem BioAssay (EPA / NIEHS)
“And” between values parts separate entries of the source, which are not always exact repeats. Equal values may be shown once. The source made the active and inactive calls. How the source made its calls: active means hit-call score of the fitted dose curve at least 0.9, where 1 is the maximum; inactive means score below 0.9.

Columns and labels:
Details in all cases: primary human HUVEC with PBMC; actives raise or lower the signal
[1] = read-out: Interleukin-1 alpha (IL1a), IL1A (gene 3552); assay: BSK_LPS_IL1a: BioMAP Diversity Plus: LPS Assay for Interleukin-1 alpha (IL1a) Biomarker Activity (AID 2283080)
Method in brief: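 Human umbilical vein endothelial cells co-cultured with PBMC and stimulated with LPS; IL-1a measured by ELISA 24 h after dosing. Bidirectional fitting against DMSO; cytotoxicity checked by SRB staining in parallel cultures.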

[2] = read-out: Monocyte Chemoattractant Protein-1 (MCP1), CCL2 (gene 6347); assay: BSK_LPS_MCP1: BioMAP Diversity Plus: LPS Assay for Monocyte Chemoattractant Protein-1 (MCP1) Biomarker Activity (AID 2283081);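 on AC50: secreted MCP-1 protein quantified by ELISA in culture supernatant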
Method in brief: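 Human umbilical vein endothelial cells co-cultured with PBMC, LPS-stimulated; secreted MCP-1 measured by ELISA 24 h after compound addition. Bidirectional curve fitting against DMSO baseline; SRB total-protein staining in parallel cultures for cytotoxicity.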

[3] = read-out: Macrophage colony-stimulating factor (MCSF), CSF1 (gene 1435); assay: BSK_LPS_MCSF: BioMAP Diversity Plus: LPS Assay for Macrophage colony-stimulating factor (MCSF) Biomarker Activity (AID 2283083)
Method in brief: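 HUVEC–PBMC co-culture, M-CSF measured by ELISA 24 h after chemical dosing. Fitted in both directions relative to DMSO as negative control; overt cytotoxicity assessed by SRB total-protein staining in parallel cultures.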

[4] = read-out: Tissue Factor, F3 (gene 2152); assay: BSK_LPS_TissueFactor: BioMAP Diversity Plus: LPS Assay for Tissue Factor Biomarker Activity (AID 2283084)
Method in brief: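 Human umbilical vein endothelial cells co-cultured with PBMC were dosed with compound. Cell-surface CD142 was measured by ELISA 24 h later. Activity was fitted bidirectionally against DMSO, with SRB total-protein staining in parallel cultures for cytotoxicity.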

[5] = read-out: Tumor necrosis factor (Homo sapiens) (UniProt P01375); assay: BSK_LPS_TNFa: BioMAP Diversity Plus: LPS Assay for Tumour Necrosis Factor alpha (TNFa) Biomarker Activity (AID 2283085);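 on AC50: TNFa protein level quantified by ELISA in the co-culture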
Method in brief: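 Human umbilical vein endothelial cells co-cultured with PBMC and stimulated with LPS. TNFa was measured by ELISA 24 h after chemical dosing, fitted bidirectionally relative to DMSO.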

[6] = read-out: Vascular cell adhesion molecule 1 (VCAM1), VCAM1 (gene 7412); assay: BSK_LPS_VCAM1: BioMAP Diversity Plus: LPS Assay for Vascular cell adhesion molecule 1 (VCAM1) Biomarker Activity (AID 2283086)
Method in brief: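 Human umbilical vein endothelial cells co-cultured with PBMC and stimulated with LPS; VCAM-1 measured by ELISA 24 h after dosing. Bidirectional curve fitting against DMSO baseline; cytotoxicity tracked in parallel by SRB total-protein staining.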

[7] = read-out: CD38, CD38 (gene 952); assay: BSK_SAg_CD38: BioMAP Diversity Plus: SAg Assay for CD38 Biomarker Activity (AID 2283087)
Method in brief: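 Human HUVEC plus PBMC co-culture stimulated with superantigen; CD38 measured by ELISA 24 h after chemical dosing. Fluorescence read-out, bidirectional fit against DMSO; cytotoxicity tracked in parallel by SRB and Alamar Blue.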

[8] = read-out: CD40, CD40 (gene 958); assay: BSK_SAg_CD40: BioMAP Diversity Plus: SAg Assay for CD40 Biomarker Activity (AID 2283088)
Method in brief: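 HUVEC plus PBMC co-culture, superantigen-activated, with CD40 read by ELISA 24 h after dosing. Curves fitted in both directions against DMSO. Overt cytotoxicity checked by parallel SRB total-protein staining.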

[9] = read-out: CD69, CD69 (gene 969); assay: BSK_SAg_CD69: BioMAP Diversity Plus: SAg Assay for CD69 Biomarker Activity (AID 2283089);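 on AC50: cell surface CD69 protein quantified by ELISA with fluorescence detection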
Method in brief: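 Values derive from bidirectional fitting relative to DMSO vehicle. Cells: umbilical vein endothelium plus peripheral blood mononuclear cells, treated 24 h before fluorescent ELISA for CD69.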

[10] = BSK_LPS_PGE2: BioMAP Diversity Plus: LPS Assay for Prostaglandin E2 (PGE2) Biomarker Activity (AID 2283082);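 on AC50: secreted prostaglandin E2 measured by ELISA in LPS-stimulated co-culture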
Method in brief: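 HUVEC plus human PBMC co-culture stimulated with LPS; secreted PGE2 quantified by ELISA 24 h after chemical dosing. Activity fitted bidirectionally against DMSO baseline; parallel SRB staining (0.1% SRB after 10% TCA fixation, 560 nm) flags overt cytotoxicity.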

Measured: AC50

Tumor necrosis factor (Homo sapiens), sequence (P01375 whole entry, looked up): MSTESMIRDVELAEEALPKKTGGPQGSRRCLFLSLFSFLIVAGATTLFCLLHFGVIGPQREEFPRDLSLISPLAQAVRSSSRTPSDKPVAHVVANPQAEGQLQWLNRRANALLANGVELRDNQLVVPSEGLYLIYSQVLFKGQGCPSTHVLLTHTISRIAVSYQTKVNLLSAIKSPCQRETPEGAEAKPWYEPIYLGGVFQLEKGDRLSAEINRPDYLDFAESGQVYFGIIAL

CCCCCCOC(=O)CCCCC(=O)OCCCCCC
not listed: [10]
inactive: all other assays above

O=C1CCCCCCCCCCC1
inactive: all assays above

Clc1cc(Cl)c(Cl)c(Cl)c1Cl
active: [1] 16.2 µM
inactive: all other assays above

C=CC(=O)OCC(C)OCC(C)OCC(C)OC(=O)C=C (stereo not drawn)
active: [1] 9.53 µM | [2] 9.18 µM | [10] 5.46 µM | [3] 10 µM | [4] 10.6 µM | [6] 8.45 µM | [7] 7.74 µM | [8] 8.77 µM | [9] 7.77 µM
inactive: [5]

COC(OC)(C(=O)c1ccccc1)c1ccccc1
active: [1] 0.0387 µM
inactive: all other assays above

CC1=CC=C(C(C)C)CC1
not listed: [10]
inactive: all other assays above

c1ccc(Nc2cccc3ccccc23)cc1
inactive: [4]
active: [1] 34.1 µM and 34.7 µM | [2] 27.8 µM and 29.1 µM | [10] 2.88 µM and 2.19 µM | [3] 31.2 µM and 16.1 µM | [5] 31.6 µM and 29.9 µM | [6] 32.5 µM and 28.1 µM | [7] 30.4 µM and 31.1 µM | [8] 28.9 µM and 26.5 µM | [9] 30.4 µM and 33.2 µM
